Source: PubChem BioAssay (several laboratories)
The list is not random: actives were taken first. Their share in the collection is about 3.3%.
Bead autofluor: counter-screen for toxin protease inhibitors: compound fluorescence; AID 624483; compound autofluorescence counterscreen, microsphere flow cytometry; active compounds read high; fluorescence intensity (no concentration beside the values); 360,000 compounds, 3.1% hits; in the data active means fluorescence intensity above about 16000; inconclusive means no clear call, values can overlap the other calls
BoNT-A LC inh2: inhibitors of Botulinum neurotoxin A light chain protease. 360,000 compounds, 0.17% hits. AID 588499. inhibition, % at 10 µM. multiplex microsphere protease substrate cleavage, flow cytometry; further: plate controls were buffer without enzyme for full effect and enzyme alone for no effect
Anthrax LF prot: blocks Bacillus anthracis lethal factor protease; AID 588501; inhibition, % at 10 µM; P15917; multiplex microsphere protease cleavage assay, LF; 360,000 compounds, 0.12% hits; further: plate controls were buffer without enzyme for full effect and enzyme alone for no effect
MazF activator: MazEF (E. coli) toxin RNase activation; P0AE70; FAM/BHQ RNA-DNA oligo cleavage fluorescence, 5 h; activation, % at 20 µM; 350,000 compounds, 0.32% hits; in the data active means activation above about 50%
Target sequence (P0AE70 whole entry, looked up): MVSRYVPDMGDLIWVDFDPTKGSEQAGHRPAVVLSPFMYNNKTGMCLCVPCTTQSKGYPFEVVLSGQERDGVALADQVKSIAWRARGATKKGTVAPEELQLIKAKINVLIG
BoNT F protease: inhibitors of Botulinum neurotoxin F light chain protease | Multiplex microsphere protease cleavage assay, flow cytometry | inhibition, % at 10 µM | 360,000 compounds, 0.22% hits | AID 588497; in the data active means inhibition above about 35%, passing the limit was not always enough; inconclusive means no clear call, values can overlap the other calls; further: plate controls were buffer without enzyme for full effect and enzyme alone for no effect
SSB-PriA inh: K. pneumoniae PriA-SSBct interaction inhibition. 430,000 compounds, 0.6% hits. inhibition, % at 33 µM. AlphaScreen SSBct-PriA binding, biotinylated peptide; in the data active means inhibition mostly above about 37%, no sharp cut-off; inactive means mostly below about 20%;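 further: plate controls were negative control peptide for no effect and reference peptide for full effect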
* hit, by the source's call. Unless noted, no stated cut-off is given here; in the data, active means inhibition above about 30%; inconclusive means no clear call, values can overlap the other calls; inactive means below that.

What do the screens show for `Cc1cc2n(n1)SC(Nc1cc(Cl)ccc1Cl)N2` (configuration not stated)?
Bead autofluor: 20196*; BoNT-A LC inh2: 0.5; Anthrax LF prot: -6.1; MazF activator: -13.8; BoNT F protease: 0.9; SSB-PriA inh: -2.5

Results for Cc1ccc(NC(=O)c2csc(NS(=O)(=O)c3cccs3)n2)cc1F ?
SSB-PriA inh: 1.0

How did Cc1ccc(-n2ccnc2N2CCN(C(=O)c3c(F)cccc3Cl)CC2)cc1 do in these assays?
SSB-PriA inh: 62.0*

How did O=C(NCc1ccc(F)cc1)c1cnn2ccccc12 do in these assays?
Bead autofluor: 6061; BoNT-A LC inh2: -0.3; Anthrax LF prot: -12.3; MazF activator: -2.8; BoNT F protease: -6.9; SSB-PriA inh: 104.2*

How did O=C(Cc1cccs1)N1CCN(c2ccc(F)cc2)CC1 do in these assays?
Bead autofluor: 2418; BoNT-A LC inh2: -1.0; Anthrax LF prot: 0.6; MazF activator: 7.4; BoNT F protease: -7.9; SSB-PriA inh: -24.8

Results for Cn1nc2n(Cc3ccccc3)c(=O)c3ccc(C(=O)NC4CCCCC4)cc3n2c1=O ?
SSB-PriA inh: 1.0

What do the screens show for `C=CCn1c(Cc2cccs2)nnc1SCC(=O)Nc1cccc(OC)c1`?
Bead autofluor: 16319*; BoNT-A LC inh2: 1.0; Anthrax LF prot: -1.5; MazF activator: -5.6; BoNT F protease: 1.4; SSB-PriA inh: -2.5

What do the screens show for `CCn1cc(C(=O)OC(C)C(=O)Nc2c(C)n(C)n(-c3ccccc3)c2=O)c(=O)c2ccc(C)nc21` (configuration not stated)?
Bead autofluor: 2084; BoNT-A LC inh2: -0.2; Anthrax LF prot: 0.6; MazF activator: 8.8; BoNT F protease: -2.0; SSB-PriA inh: -8.1

How did COCCNC(=O)c1c(N)n(/N=C\c2cccc(OC)c2OC)c2nc3ccccc3nc12 do in these assays?
SSB-PriA inh: 4.0

What do the screens show for `Cc1onc(-c2ccccc2)c1-c1n[nH]c(=S)n1-c1ccc(C(=O)O)cc1`?
Bead autofluor: 2976; BoNT-A LC inh2: -0.3; Anthrax LF prot: -3.0; MazF activator: 1.2; BoNT F protease: -1.5; SSB-PriA inh: -28.2

How did COc1cccc(C2=NO[C@@H]3C(=O)N(c4ccc5c(c4)OCCO5)C(=O)[C@H]23)c1OC do in these assays?
Bead autofluor: 20829*; BoNT-A LC inh2: 4.0; Anthrax LF prot: -0.4; MazF activator: -6.2; BoNT F protease: 6.1; SSB-PriA inh: -7.9

Results for Cc1ccc(C)c(-c2nnc(NC(=O)C(c3ccccc3)c3ccccc3)o2)c1 ?
SSB-PriA inh: -16.0

How did Cc1ccc(NC(=O)CSc2nc3c(c(=O)[nH]2)CCCC3)cc1C do in these assays?
Bead autofluor: 6586; BoNT-A LC inh2: -0.8; Anthrax LF prot: 0.1; MazF activator: 8.8; BoNT F protease: -1.6; SSB-PriA inh: -3.6

How did O=C(Nc1ccc(-n2nncc2-c2ccco2)cc1)c1cccc(F)c1 do in these assays?
Bead autofluor: 12002; BoNT-A LC inh2: -1.0; Anthrax LF prot: -4.8; MazF activator: -8.4; BoNT F protease: -15.2; SSB-PriA inh: -1.1

Results for Cn1c(N2CCCCC2)nc2c1c(=O)[nH]c(=O)n2C ?
Bead autofluor: 16214*; BoNT-A LC inh2: -0.5; Anthrax LF prot: -5.0; MazF activator: 1.4; BoNT F protease: -1.4; SSB-PriA inh: -12.8

What do the screens show for `CC(C)CC(=O)NC(=S)Nc1cc(C(F)(F)F)ccc1N1CCOCC1`?
Bead autofluor: 2036; BoNT-A LC inh2: -0.7; Anthrax LF prot: -1.5; MazF activator: -0.3; BoNT F protease: -4.6; SSB-PriA inh: -6.8

How did CCOC(=O)Nc1ccc(Oc2ccccc2)cc1 do in these assays?
Bead autofluor: 24151*; BoNT-A LC inh2: -3.4; Anthrax LF prot: -2.3; MazF activator: 4.8; BoNT F protease: -4.4; SSB-PriA inh: -34.9

How did O=S(=O)(Cc1ccco1)C1CN(S(=O)(=O)c2cccnc2)C1 do in these assays?
SSB-PriA inh: -11.0

What do the screens show for `O=C(CSc1nnc(-c2c[nH]c3ccccc23)n1-c1ccc(F)cc1)Nc1ccc2c(c1)OCCO2`?
SSB-PriA inh: 15.0

What do the screens show for `CCOC(=O)NCC1CCN(C(=O)c2ccoc2)CC1`?
SSB-PriA inh: -3.0

How did Nc1ccc(Nc2ccccc2)c(Cl)c1 do in these assays?
Bead autofluor: 8785; BoNT-A LC inh2: -0.9; Anthrax LF prot: -6.6; MazF activator: 6.7; BoNT F protease: -36.4; SSB-PriA inh: 51.6*

How did O=C(NCCN1CCCCC1)Nc1ccccc1 do in these assays?
Bead autofluor: 24890*; BoNT-A LC inh2: -2.6; Anthrax LF prot: 0.9; MazF activator: 1.3; BoNT F protease: -9.0; SSB-PriA inh: -20.4

How did C=CCn1c(-c2cccc3ccccc23)n[nH]c1=S do in these assays?
Bead autofluor: 21011*; BoNT-A LC inh2: -1.6; Anthrax LF prot: -3.2; MazF activator: 9.9; BoNT F protease: -3.9; SSB-PriA inh: 4.2

What do the screens show for `Cc1ccc(NC(=O)CSc2nnc(-c3ccc(S(=O)(=O)N4CCCC4)cc3)o2)cc1C`?
Bead autofluor: 21954*; BoNT-A LC inh2: 2.0; Anthrax LF prot: -0.3; MazF activator: -41.3; BoNT F protease: 1.9; SSB-PriA inh: -3.6

How did Cc1cccc(CC(=O)NCC(O)Cc2ccccc2)c1 (configuration not stated) do in these assays?
SSB-PriA inh: 21.0*

Results for COc1cnc(-c2ccccn2)nc1Sc1c(Cl)cccc1Cl ?
Bead autofluor: 14862; BoNT-A LC inh2: 2.6; Anthrax LF prot: -4.7; MazF activator: 2.9; BoNT F protease: 4.8; SSB-PriA inh: -5.6

How did COc1cc2cc(C(c3nnnn3C3CCCCC3)N(C)C3CCCCC3)c(=O)[nH]c2cc1OC (configuration not stated) do in these assays?
Bead autofluor: 22356*; BoNT-A LC inh2: 2.9; Anthrax LF prot: 1.6; MazF activator: -0.1; BoNT F protease: 3.7; SSB-PriA inh: -4.7

What do the screens show for `COC(=O)c1ccc2c(=O)n(NC(C)=O)c(=S)[nH]c2c1`?
Bead autofluor: 23622*; BoNT-A LC inh2: -2.1; Anthrax LF prot: -2.6; MazF activator: -3.6; BoNT F protease: -4.9; SSB-PriA inh: 2.6

What do the screens show for `FC(F)(F)c1cccc(Cn2nnnc2-c2ccc(Cl)cc2)c1`?
Bead autofluor: 22919*; BoNT-A LC inh2: -0.9; Anthrax LF prot: 0.4; MazF activator: 3.3; BoNT F protease: -2.0; SSB-PriA inh: -65.4

Results for CC1(C)C2([N+](=O)[O-])CN3CC1([N+](=O)[O-])CN(C2)C3c1ccccc1 (configuration not stated) ?
Bead autofluor: 22107*; BoNT-A LC inh2: 3.5; Anthrax LF prot: 0.9; MazF activator: -3.9; BoNT F protease: 5.5; SSB-PriA inh: -14.4

How did Cc1ccc(C(CNC(=O)NC2CCCCC2)N2CCOCC2)cc1 (configuration not stated) do in these assays?
SSB-PriA inh: -4.0

What do the screens show for `COc1ccc2sc(NC(=O)CC(C)C)nc2c1`?
Bead autofluor: 20332*; BoNT-A LC inh2: -0.2; Anthrax LF prot: -0.7; MazF activator: 4.8; BoNT F protease: 0.3; SSB-PriA inh: 2.1

What do the screens show for `CC(=NN=C1NC(=O)C(CC(=O)NCc2ccccc2)S1)C(C)C` (configuration not stated)?
SSB-PriA inh: 1.7
